Source: PubChem (several laboratories)
In the library only some 1.4% were active in any assay of this set; here they are far more common.
HTR5A ag – HTR5A agonism, opioid heterodimer counter-screen. activation, % at 9.3 µM. HTR5A agonist assay, luminescence, cell-based. AID 504692. 340,000 compounds, 0.61% hits; in the data active = activation mostly above about 9.5%, no sharp cut-off; inactive = mostly below about 7.6%;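 also: 0% = cells with vehicle only and 100% = reference agonist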
Target sequence (P47898 whole entry, looked up): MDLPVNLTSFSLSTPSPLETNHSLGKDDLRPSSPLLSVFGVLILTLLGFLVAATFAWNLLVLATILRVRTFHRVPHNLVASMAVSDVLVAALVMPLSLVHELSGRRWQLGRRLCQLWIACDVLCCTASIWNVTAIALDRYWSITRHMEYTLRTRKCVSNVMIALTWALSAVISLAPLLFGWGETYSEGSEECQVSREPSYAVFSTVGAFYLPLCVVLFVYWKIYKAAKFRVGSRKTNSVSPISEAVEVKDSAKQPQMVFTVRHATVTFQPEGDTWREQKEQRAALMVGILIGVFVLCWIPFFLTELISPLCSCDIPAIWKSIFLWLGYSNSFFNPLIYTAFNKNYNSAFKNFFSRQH
OPRM1-OPRD1 inv – inverse agonists of human mu-delta opioid receptor heterodimerization | P35372+P41143 | cell-based MOR-DOR heterodimer luminescence, inverse agonism | inhibition, % at 9.3 µM | 340,000 compounds, 0.21% hits | AID 504357; in the data active = inhibition above about 22%, passing the limit was not always enough;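 also: 0% = cells with DMSO and 100% = wells without cells with DMSO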
pCIP destab – lowers stability of the mouse p/CIP coactivator protein | F442A p/CIP-EGFP cells, EGFP fluorescence, 16 h | 290,000 compounds, 0.01% hits | Q05BA5 | decrease of EGFP signal, % at 10 µM;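 active = EGFP signal decrease of at least 30% at 10 µM or well 3 SD below plate mean, unless failing retest; inactive = the rest, including hits failing retest or dose response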
HTR5A inv ag – HTR5A inverse agonism, opioid heterodimer counter-screen | P47898 | HTR5A cell line, luminescence | inhibition, % at 9.3 µM | 340,000 compounds, 0.083% hits; in the data active = inhibition mostly above about 23%, no sharp cut-off; inactive = mostly below about 18%;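 also: 0% = cells with DMSO and 100% = no-cell wells with DMSO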
MIN6 prolif – MIN6 beta-cell proliferation induction | MIN6 cells proliferation, ATPlite luminescence, 48 h; cells starved in 0.2% serum; 100% = growth in 10% serum | proliferation, % at 10 µM | 330,000 compounds, 0.29% hits | AID 2380;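 active = compounds whose signal lies at least 3.5 SD above the mean of all wells on their plate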;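 also: 0% = DMSO-treated cells in low-serum medium and 100% = 10% serum control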
MOR-DOR ag – agonists of human mu-delta opioid receptor heterodimerization; 340,000 compounds, 0.3% hits; cells, OPRM1-OPRD1 heterodimerization, luminescence; activation, % at 9.3 µM; in the data active = activation above about 18%;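 also: 0% = vehicle-treated cells and 100% = reference agonist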
Numbers without * were called inactive; nt = not tested or not shown.

SMILES | HTR5A ag | OPRM1-OPRD1 inv | pCIP destab | HTR5A inv ag | MIN6 prolif | MOR-DOR ag
CN(C)CCN(C(=O)CN1C(=O)c2ccccc2C1=O)c1nc2cc3c(cc2s1)OCO3 | 6.5 | 8.3 | -10.8 | -23.8 | 6.2 | -1.5
COc1ccccc1NC(=S)NC(=O)c1ccc(Cn2cc(Br)cn2)cc1 | 13.5* | -76.9 | -14.1 | -4.1 | 0.0 | 11.4
CNc1oc(-c2ccco2)nc1C#N | 3.4 | 11.1 | -8.8 | 2.3 | -3.2 | -1.9
O=C(N/N=C/c1cccc2ccccc12)c1ccc(CN2CCOCC2)cc1 | 11.9* | 7.2 | -2.0 | -41.9 | -0.1 | -1.6
Cc1cccc(-c2noc(CCCC(=O)N3CCOCC3)n2)c1 | 9.8* | 13.1 | -2.9 | -2.1 | -0.8 | -2.3
CC(C)c1ccc(S(=O)(=O)N(C)C2(C)CCS(=O)(=O)C2)cc1 (stereo unspecified) | 5.4 | -0.2 | nt | -13.6 | 2.1 | 0.0
COc1ccc(CN2c3c(Br)cccc3C(=O)CS2(=O)=O)cc1 | -4.8 | 10.9 | nt | 17.4* | nt | -2.2
Cc1nn(C)c2ncc(C(=O)c3ccccc3O)cc12 | -0.1 | -8.3 | 0.3 | -20.1 | 0.0 | 1.3
CN1CCN(c2ccccc2NC(=O)c2ccc(-c3cccc(Cl)c3)o2)CC1 | -2.2 | -334.9 | -3.3 | -16.0 | -7.0 | 62.5*
CC(=O)c1ccc(S(=O)(=O)N(C)CCCC(=O)NCc2ccc3c(c2)OCO3)cc1 | -4.3 | 9.9 | nt | 10.4 | -0.5 | -1.9
Oc1c(Cl)cc(Cl)c2cccnc12 | -9.4 | -39.7 | -6.8 | 24.4 | nt | 7.8
CCN(CC)C(=O)C12CC3CC(CC(Cl)(C3)C1)C2 | 1.4 | 3.4 | 1.2 | 5.7 | 2.4 | -0.6
Cc1cc(C)c(S(=O)(=O)/N=C2/C=C(Sc3ncn[nH]3)C(=O)c3ccccc32)cc1C | 3.7 | -102.2 | -21.4 | -5.2 | nt | 19.7*
O=C(C#Cc1ccccc1)Nc1ccc(F)cc1 | 9.0* | 15.3 | -10.3 | -30.5 | -4.9 | -3.2
O=C(COc1ccc(Br)cc1)NNC(=O)c1cc(S(=O)(=O)N2CCOCC2)ccc1Cl | 2.0 | 12.8 | nt | -5.0 | nt | -3.3
Cc1cccc(NC(=O)c2cc3ccccc3o2)c1 | 0.1 | -4.2 | -4.5 | -0.3 | -4.5 | 0.8
CC(=O)c1cccc(NC(=O)CSc2n[nH]c(=O)n2C2CC2)c1 | 1.8 | 15.1 | nt | -6.5 | -1.2 | -2.9
COc1ccc(/C=C(/C(=O)c2cccs2)N2C=CC=CC2=C(C#N)C#N)cc1 | -5.8 | 5.9 | -14.4 | 6.8 | nt | -0.9
O=C(O)/C=C(/c1ccccc1)C(F)(F)F | -1.8 | 16.0 | nt | 5.3 | nt | -2.9
CN(C(=O)c1cc2ccccc2o1)c1c(N)n(Cc2ccccc2)c(=O)[nH]c1=O | 11.4 | 9.1 | nt | -28.0 | -1.9 | -2.2
CCCNC(=S)N1CCN(Cc2ccc3c(c2)OCO3)CC1 | 11.6* | -5.2 | 5.7 | -28.5 | 1.7 | 1.0
CN(C)S(=O)(=O)c1ccc(-c2csc(N/N=C/c3ccco3)n2)cc1 | 6.3 | -63.5 | -14.6 | 16.1 | -5.0 | 12.2
C/C(=N/N=C/c1ccccc1O)c1ccccc1O | 10.3* | 6.8 | -4.9 | -36.9 | -2.9 | -1.5
Cc1ccc(-n2nc(C(=O)O)cc2-c2ccccc2Cl)cc1 | 7.0 | 19.5 | -2.6 | -27.4 | -0.5 | -3.5
COc1ccc(CC(=O)Nc2ccc(-c3nc4cc(C)ccc4o3)c(O)c2)cc1OC | 13.7* | -2.9 | -13.5 | 5.4 | -3.2 | 0.6
SMILES | HTR5A ag | OPRM1-OPRD1 inv | pCIP destab | HTR5A inv ag | MIN6 prolif | MOR-DOR ag
COC(=O)c1cc(S(=O)(=O)N2CCC(C)CC2)ccc1F | 9.7* | 2.6 | -12.3 | 5.2 | 1.6 | -0.5
Cc1cc(C)c(CN2CCN(C(=O)Cn3cnc(C(=O)Nc4ccc(C)c(C)c4)n3)CC2)c(C)c1 | 8.5* | -5.4 | nt | -31.0 | nt | 1.2
O=C(Nc1c(C(=O)O)[nH]c2ccc(F)cc12)c1cccc(C(F)(F)F)c1 | 11.9* | 3.3 | -3.3 | -37.4 | -1.8 | -0.6
CCOc1cc(CNCc2cccnc2)cc(Br)c1OCC(N)=O | 10.1* | 0.5 | -0.3 | -37.1 | -2.8 | -0.1
COC(=O)C1=C(C)NC(=O)/C1=C\c1ccco1 | 11.2* | 8.4 | 0.6 | -32.7 | -0.7 | -1.6
CN1CCN(C(=O)c2cc(COc3ccccc3)on2)[C@@H](c2ccccc2)C1 | 9.5* | 1.4 | -0.3 | -16.6 | -3.0 | -0.2
